SMILES strings stand for the structures. Calls of active or inactive are those of the source.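 How the source made its calls: active means CXCR6 mean IC50 below 15 µM, and neither CCR6 nor CXCR5 mean IC50 under five times that; inactive means the rest.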

In the assay the target is C-X-C chemokine receptor type 6 (Homo sapiens) (UniProt O00574). In words: antagonist selectivity across CCR6, CXCR5 and CXCR6 – cell-based, CHO-K1 PathHunter beta-arrestin, luminescence, selectivity assay for CXCR6 antagonist project, profiling panel (AID 651601). Conditions: antagonist mode, mean of runs.
C-X-C chemokine receptor type 6 (Homo sapiens), sequence (O00574 whole entry, looked up): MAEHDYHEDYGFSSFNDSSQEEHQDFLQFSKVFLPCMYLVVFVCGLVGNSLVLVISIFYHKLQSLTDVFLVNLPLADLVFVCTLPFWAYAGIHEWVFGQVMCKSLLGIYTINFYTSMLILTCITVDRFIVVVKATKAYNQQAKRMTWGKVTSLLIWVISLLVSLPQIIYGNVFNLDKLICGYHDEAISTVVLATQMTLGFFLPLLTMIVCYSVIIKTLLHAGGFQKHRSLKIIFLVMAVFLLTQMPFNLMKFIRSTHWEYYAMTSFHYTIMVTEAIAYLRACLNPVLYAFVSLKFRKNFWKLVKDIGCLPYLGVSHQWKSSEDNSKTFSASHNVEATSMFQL
As for `CN(C)c1ccc(NC(=O)CN2C3CCCC2CC(NC(=O)c2ccccc2)C3)cc1` (stereo unspecified), the molecule was called inactive.
To `COc1cccc(C(=O)NC2CC3CCCC(C2)N3CC(=O)Nc2ccc(N(C)C)cc2)c1` (stereo unspecified) belongs “inactive”.
To `COc1cccc(C(=O)NC2CC3CCCC(C2)N3CC(=O)Nc2ccccc2C(F)(F)F)c1` (stereo unspecified) belongs “inactive”; to `COc1cc(C(=O)NC2CC3CCCC(C2)N3CC(=O)Nc2ccccc2)cc(OC)c1OC` (stereo unspecified), “active”.
As for `O=C(CN1C2CCCC1CC(NC(=O)c1ccccc1)C2)Nc1ccccc1` (stereo unspecified), the outcome was inactive.
In the case of `O=C(CN1C2CCCC1CC(NC(=O)c1ccccc1)C2)Nc1ccccc1C(F)(F)F` (stereo unspecified), the molecule was called inactive.

Values taken from PubChem BioAssay AID651601 (Sanford-Burnham Center for Chemical Genomics, 2012).
